A number with no mark means an inactive call. Calls follow the shape of the dose curve; as a rule, active = well fitted activation curve with a large enough effect; inconclusive = small, poorly fitted or top-dose-only effect; inactive = flat fitted curve, though single readings scatter.
assay: Confirmation and Secondary Assay for Modulators of Hemoglobin Beta Chain Splicing at IVS2 654 locus (AID 910); conditions: HeLa EGFP-654 splicing reporter, GFP fluorescence, 48 h; series mostly up to 46.1 µM; activation (splicing correction): at the top concentration;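 also: HeLa cells stably carrying EGFP split by mutant beta-globin IVS2-654 intron; % of control where 0% means no effect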
From the text: NIH Chemical Genomics Center [NCGC] NIH Molecular Libraries Screening Centers Network [MLSCN] MLSCN Grant: 1 X01 MH080684-01 PI Name: Dr. Ryszard Kole NCGC Assay Overview: Modulation of Alternative Splicing as Therapy Abnormal splicing is associated with a number of diseases, including cancer and genetic diseases such as cystic fibrosis, muscular dystrophy and beta-thalassemia. Alteration of disease associated splicing patterns provides a promising target for treatment. […] Mutations in the second intron of the b-globin gene at positions 654 or 705 are clinically relevant and cause mis-splicing which results in an out of frame gene product. […] EGFP-654 HeLa Cells as screen system. HeLa cell lines were stably transfected with a construct in which the EGFP (enhanced green fluorescent protein) cDNA was interrupted by the second intron of the beta-globin gene (IVS2-654). The ISV2 intron contains mutations which cause mis-splicing of EGFP and premature termination of EGFP which results in a nonfluorescent protein product. […] Expression of the transgene was driven by the CMV promoter. We concluded that a low molecular weight compound, which restored correct splicing of intron 2 would also generate functional EGFP protein, resulting in a fluorescent signal. Thus, the HeLa cells that express the EGFP-654 construct can be used for high throughput screening of a chemical library.
NCGC Assay Protocol Summary: Confirmatory Screening. Freshly thawed HeLa EGFP-654 cells were seeded in 5 ul of optimem media (Invitrogen) containing 2 % fetal calf serum (Hyclone) and 1x penicillin/streptomycin (Invitrogen) at a concentration of 500 cells per well in 1536-well plates. Cells were incubated overnight at 37C in 5% CO2. The next day, cells were treated with DMSO, 500 nM antisense ISV2 654 PNA control oligo, or library compound and allowed to grow at 37C in 5% CO2 for 2 days. The PNA oligo blocked the mutation site in the intron and allowed proper (wild type) splicing to occur, resulting in full length EGFP expression and also allowed for optimization of the assay parameters. Plates were read in the Acumen Explorer (TTP Labtech) using 488 nm laser excitation and 500-520 nm emission PMT filter in a 1 x 8 uM capture mode. Fluorescnet objects ranging in size from 5 to 250 uM were measured and the total peak GFP intensity for each well was used for data analysis. Keywords: Thalassemia, beta-thalassemia, beta-globin, EGFP, ISV2 654, ISV2 705, SSO, PNA, antisense, splicing, MLSMR, MLSCN, NIH Roadmap, qHTS, NCGC

| SMILES | activation (splicing correction) |
| --- | --- |
| NC(=O)c1ccc(N)nc1 | 3.49% |
| COc1cc2c(cc1OC)[C@@]13CCN4CC5=CCOC6CC(=O)N2C1[C@H]6[C@@H]5C[C@@H]43 (stereo not given in full) | -0.563% |
| O=C(O)CCC1NCC2CC1CN1CCCCC21 (stereo not given) | -1.09% [at 38.3 µM] |
| CC1(C)C(O)CC(=O)[C@]2(C)C1CC(=O)[C@]1(C)C2CC[C@@]2(C)C(c3ccoc3)OC(=O)C3O[C@@]321 (stereo not given in full) | 3.45% |
| COc1cc2c(cc1OC)[C@@H]1C(=O)c3ccc4oc(C(C)C)cc4c3OC1CO2 (stereo not given in full) | -5.8% |
| COc1cc2c(cc1-c1cc3cc4ccoc4cc3oc1=O)OCO2 | -0.726% |
| C/C=C(\C)C(=O)OC1CC(OC(C)=O)[C@@]2(C(=O)OC)COC3C2[C@@]12CO[C@](O)(C(=O)OC)C2[C@](C)(C12OC1(C)C1CC2OC2OC=C[C@]21O)C3O (stereo not given in full) | 3.54% |
| CC1C(=O)OC2C1CC[C@@]1(C)C=CC(=O)[C@@]3(C)O[C@@]213 (stereo not given in full) | -2.27% |
| CCC(C)C(=O)OC1C(O)C2C(CN3CC(C)CCC3[C@]2(C)O)C2C[C@]34O[C@@]5(O)C(OC(=O)C(C)(O)C(C)O)CCC3(C)C5C(OC(C)=O)C(OC(C)=O)C4[C@@]21O (stereo not given in full) | -2.1% |
| CNC(C)C(O)c1ccccc1 (stereo not given) | 5.45% |
| CCC(N)C(O)c1ccc(O)c(O)c1 (stereo not given) | 6.4% |
| N#C/C(=C\c1ccc(O)cc1)C(=O)O | 1.87% [at 38.3 µM] |
| CCC1/C=C/C=CCC(C)C(O)[C@@](C)(O)C(=O)C(C)C(O)C(C)C(=O)C(C)C(O)C(C)C=CC(=O)O[C@H]2C(C)C(CC1)O[C@]1(CCC(C)C(CC(C)O)O1)C2C (stereo not given in full) | 3.19% [at 38.3 µM] |
| CC1(C)N([O-])[N+](=O)C1(C)Br (stereo not given) | 10.5% |
| CNc1ccccc1C(=O)O | 0.519% [at 38.3 µM] |
| CNC(=O)O/N=C(/C)SC | -2.2% [at 38.3 µM] |
| CCOCN(C(=O)CCl)c1c(C)cccc1CC | -1.63% [at 38.3 µM] |
| COc1cc(C2c3cc4c(cc3C(O)C3COC(=O)C23)OCO4)cc(OC)c1O (stereo not given) | -2.01% |
| CC(=O)CC1CCCCN1 (stereo not given) | 0.291% [at 38.3 µM] |
| COc1ccc2c(c1)[C@@]13CCCCC1[C@@H](C2)N(C)CC3 (stereo not given in full) | -6.62% |

| SMILES | activation (splicing correction) |
| --- | --- |
| CC(C)(C)C(=O)C(Oc1ccc(Cl)cc1)n1cncn1 (stereo not given) | 0.0285% [at 38.3 µM] |
| CN(C)C1C(=O)C(C(N)=O)=C(O)[C@@]2(O)C(=O)C3=C(O)c4c(O)ccc(Cl)c4[C@](C)(O)C3CC12 (stereo not given in full) | -0.831% |
| C=CC1CN2CCC1CC2C(OC(=O)OCC)c1ccnc2ccc(OC)cc12 (stereo not given) | 3.65% |
| CC1=C2C3OC(=O)C(C)C3CC[C@@]2(C)C=CC1=O (stereo not given in full) | -1.45% [at 38.3 µM] |
| CCCCCCC(C)OC(=O)COc1ccc(Cl)cc1Cl (stereo not given) | 0.305% [at 38.3 µM] |
| C[C@@]12CCC(Cl)C[C@H]1CCC1C2CC[C@]2(C)C(=O)CCC12 (stereo not given in full) | -1.3% [at 38.3 µM] |
| CC(=O)C1CCC2C3CCC4CC(O)CCC4(C)C3CC(O)C12C (stereo not given) | 4.01% |
| CC([C@H](O)c1ccccc1)N(C)C (stereo not given in full) | 0.0769% [at 38.3 µM] |
| O=C1C(Cl)=C(Cl)C(=O)C(Cl)=C1Cl | -5.93% |
| NCC(=O)c1ccccc1 | -0.15% [at 38.3 µM] |
| CCC12C=CCN3CCC4(c5ccc(OC)cc5N(C)C4[C@@](O)(C(=O)OC)C1OC(C)=O)C32 (stereo not given in full) | 1.24% [at 38.3 µM] |
| COC1C(O)C(C)O[C@H](OC2CC[C@@]3(C=O)C4CC[C@]5(C)C(C6=CC(=O)OC6)CC[C@@]5(O)C4CC[C@@H]3C2)C1O (stereo not given in full) | -6.42% |
| CCC(=O)Nc1ccc(Cl)c(Cl)c1 | 0.367% [at 38.3 µM] |
| CCOC(=O)C1C(C=C(C)C)C1(C)C (stereo not given) | 4.96% [at 38.3 µM] |
| COP(N)(=O)SC (stereo not given) | 1.55% [at 38.3 µM] |
| ClC(Cl)=C(c1ccc(Cl)cc1)c1ccc(Cl)cc1 | 0.185% [at 38.3 µM] |
| O=C(O)COc1ccc(Cl)cc1Cl | 6.23% [at 38.3 µM] |
| CC1/C=C/C=C/CC/C=C/C=C/C=C/C=C/C(OC2OC(C)C(O)C(N)C2O)CC2O[C@](O)(CC(O)C(O)CCC(O)CC(O)CC(O)CC(=O)OC(C)C(C)C1O)CC(O)C2C(=O)O (stereo not given in full) | 7.88% |
| CC(=O)OC1CCC23C(=O)OC45CCC(C6=CC(=O)OC6)C4(C)CCC2C5CCC3(O)C1 (stereo not given) | -5.45% |
| CC(=O)C1CC[C@H]2C3CC[C@@H]4CC(O)CC[C@@]4(C)C3CC[C@]12C (stereo not given in full) | -8.59% |
